Only some compounds are listed: those with a hit (about 1.6% of all), similar ones and a draw of the others.
KCNQ2 block – inhibitors of rat KCNQ2 potassium channel. hit rate 1.1% among 310,000. CHO-K1 KCNQ2, FluxOR thallium flux, 20 min; hits give low values. B-score at 10 µM;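 active = fluorescence ratio B-score at most minus 3 library SDs, with starting brightness B-score within 2 library SDs, cut at about -5.5 in these data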
Target sequence (O88943 whole entry, looked up): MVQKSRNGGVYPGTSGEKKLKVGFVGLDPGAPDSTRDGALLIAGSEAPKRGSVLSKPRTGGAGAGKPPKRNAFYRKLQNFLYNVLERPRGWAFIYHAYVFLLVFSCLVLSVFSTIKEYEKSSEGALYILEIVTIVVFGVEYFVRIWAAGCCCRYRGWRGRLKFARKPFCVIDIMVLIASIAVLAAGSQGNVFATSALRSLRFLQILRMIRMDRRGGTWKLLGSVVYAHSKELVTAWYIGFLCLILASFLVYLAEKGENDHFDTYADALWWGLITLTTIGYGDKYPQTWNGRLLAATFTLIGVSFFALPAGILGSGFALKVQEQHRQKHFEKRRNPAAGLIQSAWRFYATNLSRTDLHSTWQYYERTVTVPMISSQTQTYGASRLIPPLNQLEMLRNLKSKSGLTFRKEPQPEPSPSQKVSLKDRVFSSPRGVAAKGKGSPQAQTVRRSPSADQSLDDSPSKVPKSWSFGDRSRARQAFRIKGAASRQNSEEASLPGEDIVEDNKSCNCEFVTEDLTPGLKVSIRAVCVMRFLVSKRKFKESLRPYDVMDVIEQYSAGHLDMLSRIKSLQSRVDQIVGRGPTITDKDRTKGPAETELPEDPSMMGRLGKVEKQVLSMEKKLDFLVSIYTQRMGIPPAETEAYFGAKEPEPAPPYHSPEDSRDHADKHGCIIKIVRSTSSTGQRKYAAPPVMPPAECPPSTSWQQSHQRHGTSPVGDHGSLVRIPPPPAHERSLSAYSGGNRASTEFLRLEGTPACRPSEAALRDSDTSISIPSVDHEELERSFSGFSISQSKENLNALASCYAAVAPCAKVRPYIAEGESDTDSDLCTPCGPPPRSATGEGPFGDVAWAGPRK
KCNQ2 pot – KCNQ2 (rat) channel potentiation; O88943; CHO-K1 KCNQ2, FluxOR thallium flux fluorescence; hits give high values; B-score at 10 µM; hit rate 0.54% among 310,000; AID 2239;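 active = fluorescence ratio B-score at least 3 SD of library B-scores, with initial fluorescence B-score within 3 of them, cut at about 5.3 in these data; same plate scores as AID 2156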;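 note: B-score of peak minus minimum over baseline fluorescence ratio after K+ and Tl+ stimulus; positive B-score means potentiation of KCNQ2 with more thallium influx and brighter signal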
Active calls of the source: *; i = inactive; / = not tested or not shown.

SMILES | KCNQ2 block | KCNQ2 pot
CCN1C(=O)/C(=C/c2cccs2)SC1=Nc1ccc(OC)cc1 | i | 1
CCCCCCn1c(C)nc2c(c1=O)c1nc3ccccc3nc1n2/N=C/c1ccco1 | i | /
CC(C)c1ccc(/C=C/C(=O)NC2CCCCC2)cc1 | i | 0.67
COc1ccccc1NC(=O)CC1CCCC1 | i | 0.84
Cc1noc(C)c1C(=O)N1CCC(C(=O)c2ccccc2)CC1 | i | 0.49
CC(C)OC(=O)C(C)(C)Oc1ccc(C(=O)c2ccc(Cl)cc2)cc1 | -8.1* | -8.1
COc1ccc(N/N=C(\C=N\O)C(=O)c2ccc(OC)cc2)cc1 | i | /
CCN(CC)c1ccc(Nc2nc(N3CCOCC3)c3ccccc3n2)cc1 | i | /
O=C(O)c1cc(-c2ccccc2)nn1CC1CC(c2cccnc2)=NO1 (stereo not drawn) | i | 1.3
CC1CCCCN1C(=O)CSc1nc(-c2ccccc2)cc(=O)[nH]1 (stereo not drawn) | i | 0.32
COc1ccc(C2CC(=O)OC3=C2C(=O)CC(C)(C)C3)c(OC)c1 (stereo not drawn) | i | 0.09
Cc1cc(C)c(NC(=O)c2ccccc2CCc2ccccc2)c(C)c1 | i | /
O=c1nc2s/c(=C\c3ccc(-c4ccccc4[N+](=O)[O-])o3)c(=O)n2nc1-c1ccccc1 | i | /
CN(C)c1ncc(C2=C(Cl)C(=O)C(N3CCCC3)=C(Cl)C2=O)s1 | -8.6* | -8.6
Cc1c(NC(=O)C(C)OC(=O)c2ccc(Br)o2)c(=O)n(-c2ccccc2)n1C (stereo not drawn) | i | 0.38
CN(C)C(=O)c1ccc(-n2cccn2)nc1 | i | /
CC1=NN(C(=O)c2c(Br)c(C)nn2C)C(O)(C(F)(F)F)C1 (stereo not drawn) | i | 11*
CC1CCCCC1NC(=O)CCCCn1c(=O)[nH]c2ccsc2c1=O (stereo not drawn) | i | 1.1
N#C/C(=C\c1cc(Cl)cc(Cl)c1O)C(=O)NC1CCCCC1 | -5.7* | -5.7
Cc1ccc(C)c(Cn2nc(-c3cc(C)ccc3C)ccc2=O)c1 | i | /
CCN(C(=O)COC(=O)c1cc(=O)c2ccccc2o1)c1c(N)n(Cc2ccccc2)c(=O)[nH]c1=O | i | 0.13
Cc1oc2ccc(OCc3ccccc3Cl)cc2c1C(=O)O | i | 2.9
COc1cc(OC)c(OC)cc1CN(C)C(c1ccccc1)c1nnnn1-c1ccccc1C (stereo not drawn) | i | /
CCS(=O)(=O)N1Cc2ccccc2CC1C(=O)NCC12CC3CC(CC(C3)C1)C2 (stereo not drawn) | -7.1* | -7.1
CC1(C)CCc2cc(CN3CCN(c4ccccn4)CC3)ccc2O1 | i | 1.7
SMILES | KCNQ2 block | KCNQ2 pot
CCN(CC(=O)NC(C)(C)C)Cc1cc(=O)n2c(-c3ccccc3)csc2n1 | i | 0.13
Oc1ccc2ccccc2c1CNc1ccc(Br)cn1 | -6.2* | -6.2
CCOC(=O)c1ccc(N2CCN(c3ccc(F)cc3)CC2)c(NC(=O)Nc2cccc(OC)c2)c1 | i | /
O=C(OCC(=O)N1CCN(C(=O)c2ccco2)CC1)c1cc(-c2ccccc2)nc2ccccc12 | i | /
CC1(C)CC(=O)C(=Cc2cn(CCC#N)nc2-c2ccc(Cl)cc2)C(=O)C1 | i | 3.8
Cc1cc(C)cc(C(=O)NN2CCN(C)CC2)c1 | i | 0.08
COc1ccc(OCc2nnc(SCC(=O)Nc3ccccc3Cl)o2)cc1 | i | 0.64
O=C(Cn1nc2n(c1=O)-c1ccccc1SC2)N/N=C/c1cccs1 | i | /
CC(C(=O)Nc1ccc(Cl)cc1)N1C(=O)NC2(CCCC2)C1=O (stereo not drawn) | i | /
Cc1ccc(S(=O)(=O)Nc2ccccc2CNc2cccc(C)n2)cc1 | i | /
COc1cc(C(=O)Nc2nc(-c3cccs3)cs2)cc(OC)c1OC | -7.1* | -7.1
COc1cc(C(=O)OCC(=O)c2c(N)n(C)c(=O)n(C)c2=O)ccc1OCCC(C)C | i | /
COc1cc(CC(=O)NCC(C)(C)N2CCOCC2)cc(OC)c1OC | i | /
CCOc1ccc(C(=O)NCC(c2ccco2)N2CCc3ccccc3C2)cc1 (stereo not drawn) | -6.4* | -6.4
COc1ccc(C(=O)NC2CCN(CC(=O)NCc3cccc(OC)c3)CC2)cc1 | i | 0.45
CO/N=C/C(=N\Nc1cc(OC)cc(OC)c1)C(=O)c1ccccc1 | -5.8* | -5.8
O=C(Nc1cccc(C(F)(F)F)c1)c1csc(-c2ccncc2)n1 | i | 0.48
O=C(Nc1ccccc1)C1=C[C@H](c2csc3ccccc23)C[C@H](OCc2ccc(CO)cc2)O1 | -5.7* | -5.7
COc1ccc(CCC(C)NC(=O)Cc2ccc(OC)c(OC)c2)c(OC)c1 (stereo not drawn) | i | 0.2
COCCn1c(NCc2ccco2)nc2c1c(=O)[nH]c(=O)n2C | i | 0.02
Cc1ccc(C(=O)Nc2cc(C(F)(F)F)ccc2N2CCCCC2)cc1[N+](=O)[O-] | -7.2* | -7.2
CCN(CC)c1ccc(NC(=O)C2=CCN(S(=O)(=O)c3ccc(F)cc3)CC2)c(C)c1 | i | 7.1*
CCOC(=O)c1cnc2ccc(C(=O)OC)cc2c1NCCc1ccc(OC)c(OC)c1 | i | /
CCN(CC)c1ccc2cc(S(=O)(=O)c3ccc(C)cc3)c(=O)oc2c1 | i | /
Cc1nc2c(c(=O)n1CCC1=CCCCC1)c1nc3ccccc3nc1n2/N=C/c1ccccc1 | -5.7* | -5.7
SMILES | KCNQ2 block | KCNQ2 pot
O=C(CN1C(=O)NC2(CCCC2)C1=O)NNC(=O)c1ccc(Br)cc1 | i | /
COc1cccc(C(=O)Nn2c(-c3cccs3)nc3ccccc3c2=O)c1OC | -6.4* | -6.4
Cc1ccccc1CS(=O)(=O)c1nnc([C@H](CC(C)C)NC(=O)OC(C)(C)C)o1 | -5.6* | -5.6
COc1ccc(C(=O)CCS(=O)(=O)c2ccc(C)cc2)cc1 | -6.4* | -6.4
O=S(=O)(NCCS(=O)(=O)N1CCN(c2ccccc2)CC1)c1ccccc1 | i | 0.11
COc1ccc(CCNC(=O)c2cc(C(=O)c3cc(C)ccc3O)cn(CCc3ccc(OC)cc3)c2=O)cc1 | -7.3* | -7.3
COc1ccc(CNCc2cc3c(cc2[N+](=O)[O-])OCO3)cc1 | i | 1.4
Cc1cc(C)nc(/N=C(/NC(=O)Nc2cccc(Cl)c2)Nc2ccccc2)n1 | -5.8* | -5.8
O=c1c2cnn(-c3ccccc3)c2nc(-c2cccs2)n1-c1ccc(Cl)cc1 | i | /
Cc1cc(C)nc(NCC(O)COc2ccccc2C)n1 (stereo not drawn) | -5.9* | -5.9
Cn1c(N)c(C(=O)COC(=O)[C@@H]2CCCN2S(=O)(=O)c2ccc(Cl)cc2)c(=O)n(C)c1=O | i | 3.1
O=C(CSc1ncn[nH]1)Nc1ccc(S(=O)(=O)Nc2ncccn2)cc1 | i | 0.67
COc1ccc(/C=C/C(=O)Nc2ccccc2C(=O)N2CCCC2)cc1 | i | /
Cc1cccc(C(=O)NC(=S)NNC(=O)c2cccs2)c1 | i | 8.2*
Cc1ccc(CSCCNC(=O)CSCc2ccc([N+](=O)[O-])cc2)cc1 | i | /
CCC(C)n1c(=S)[nH]c2ccccc2c1=O (stereo not drawn) | i | 6.8*
COc1ccc(C2/C(=C(/O)c3ccccc3)C(=O)C(=O)N2C)cc1OC (stereo not drawn) | i | 0.81
O=C(/C=C/c1cccnc1)c1ccccc1O | -5.9* | -5.9
FC(F)(F)c1ccc(C2[C@H]3CN(Cc4cccnc4)[C@H](c4ccccc4)C34CC2(c2cccnc2)C4)cc1 (stereo partly drawn) | -7.2* | -7.2
